# Measurements taken from paper PMC11062922 (Nature Chemical Biology, 2023).
# Like-named read-outs stand apart in the source and are kept apart here.
# Legend:
# Set-up in all cases: species or system human, MV4-11 + K-562 + COLO205 + SK-N-BE2 + OVCAR-8
# DDR1 = details: read-out: apparent Kd, n = 1
# DDR2 = details: read-out: apparent Kd, n = 1
# EPHA7 = details: read-out: apparent Kd; compound concentrations: 100 nM and 1000 nM (sheet 'Samples'), CATDS: 8.9054165794135901E-2; n = 1
# EPHB6 = details: read-out: apparent Kd; compound concentrations: 100 nM and 1000 nM (sheet 'Samples'), CATDS: 9.7568833330596599E-2; n = 1
# FLT3 = details: read-out: apparent Kd; compound concentrations: 100 nM and 1000 nM (sheet 'Samples'), CATDS: 0.15949914238657301; n = 1
# FLT4 = details: read-out: apparent Kd; compound concentrations: 100 nM and 1000 nM (sheet 'Samples'), CATDS: 0.353383658165352; n = 1
# RET = details: read-out: apparent Kd; compound concentrations: 100 nM and 1000 nM (sheet 'Samples'), CATDS: 0.464290470493195; n = 1
# CSNK2A1;CSNK2A3 = details: read-out: apparent Kd, compound concentrations: 100 nM and 1000 nM (sheet 'Samples'), n = 1
# CSNK2A2 = details: read-out: apparent Kd, compound concentrations: 100 nM and 1000 nM (sheet 'Samples'), n = 1
# DJA1 = tested on: T1, DJA1; details: read-out: apparent Kd; compound concentrations: 100 nM and 1000 nM (sheet 'Samples'), CATDS: 0.31646295058989898; n = 1
# T1 construct: gene DNAJA1
# EGFR = details: read-out: apparent Kd; compound concentrations: 100 nM and 1000 nM (sheet 'Samples'), CATDS: 7.48044992603729E-2; n = 1
# HCK = details: read-out: apparent Kd; compound concentrations: 100 nM and 1000 nM (sheet 'Samples'), CATDS: 0.11641359939997301; n = 1
# LYN = details: read-out: apparent Kd; compound concentrations: 100 nM and 1000 nM (sheet 'Samples'), CATDS: 9.0520394407802393E-2; n = 1
# MAPK11 = details: read-out: apparent Kd; compound concentrations: 100 nM and 1000 nM (sheet 'Samples'), CATDS: 7.53995695049028E-2; n = 1
# RIPK3 = details: read-out: apparent Kd, compound concentrations: 100 nM and 1000 nM (sheet 'Samples'), n = 1
# TAOK3 = details: read-out: apparent Kd; compound concentrations: 100 nM and 1000 nM (sheet 'Samples'), CATDS: 7.5717255281347595E-2; n = 1
# TNK1 = details: read-out: apparent Kd; compound concentrations: 100 nM and 1000 nM (sheet 'Samples'), CATDS: 0.107193891906807; n = 1
# YES1 = details: read-out: apparent Kd; compound concentrations: 100 nM and 1000 nM (sheet 'Samples'), CATDS: 0.13069382201385599; n = 1
# DCTPP1 = details: read-out: apparent Kd, compound concentrations: 100 nM and 1000 nM (sheet 'Samples'), n = 1
# EPHB4 = details: read-out: apparent Kd; compound concentrations: 100 nM and 1000 nM (sheet 'Samples'), CATDS: 0.37827965470914299; n = 1
# GSK3A = details: read-out: apparent Kd; compound concentrations: 100 nM and 1000 nM (sheet 'Samples'), CATDS: 0.126367112680837; n = 1
# GSK3B = details: read-out: apparent Kd; compound concentrations: 100 nM and 1000 nM (sheet 'Samples'), CATDS: 0.11758336701376999; n = 1
# HSP90AA1 = details: read-out: apparent Kd; compound concentrations: 100 nM and 1000 nM (sheet 'Samples'), CATDS: 0.187388385432427; n = 1
# HSPE1 = details: read-out: apparent Kd; compound concentrations: 100 nM and 1000 nM (sheet 'Samples'), CATDS: 0.293791169928867; n = 1
# PGK1 = details: read-out: apparent Kd; compound concentrations: 100 nM and 1000 nM (sheet 'Samples'), CATDS: 0.43205738676527899; n = 1
# PKM = details: read-out: apparent Kd; compound concentrations: 100 nM and 1000 nM (sheet 'Samples'), CATDS: 9.7600585068996298E-2; n = 1
# FYN = details: read-out: apparent Kd; compound concentrations: 100 nM and 1000 nM (sheet 'Samples'), CATDS: 8.5832491833895103E-2; n = 1
# PIK3CD = details: read-out: apparent Kd; compound concentrations: 100 nM and 1000 nM (sheet 'Samples'), CATDS: 0.50363081174980595; n = 1
# PRKD1 = details: read-out: apparent Kd; compound concentrations: 100 nM and 1000 nM (sheet 'Samples'), CATDS: 0.12301509267520799; n = 1
# PRKD2 = details: read-out: apparent Kd; compound concentrations: 100 nM and 1000 nM (sheet 'Samples'), CATDS: 0.237501197916752; n = 1
# PRKD3 = details: read-out: apparent Kd; compound concentrations: 100 nM and 1000 nM (sheet 'Samples'), CATDS: 0.165514181456969; n = 1
# PHKG2 = details: read-out: apparent Kd; compound concentrations: 100 nM and 1000 nM (sheet 'Samples'), CATDS: 0.27508455171149998; n = 1
# PIK3CG = details: read-out: apparent Kd; compound concentrations: 100 nM and 1000 nM (sheet 'Samples'), CATDS: 0.403949586222208; n = 1
# [1] = compound concentrations:100 nM and 1000 nM (sheet 'Samples')
compound,measurement,setting,value
Nc1ncnc2occ(-c3ccc(NC(=O)Nc4cccc(C(F)(F)F)c4)cc3)c12 [GW795493X],potency estimated from few doses,"DDR1; compound concentrations: 100 nM and 1000 nM (sheet 'Samples'), CATDS: 0.13274475237022501",0.405 µM
same,potency estimated from few doses,"DDR2; compound concentrations: 100 nM and 1000 nM (sheet 'Samples'), CATDS: 0.11447916272035",0.681 µM
same,potency estimated from few doses,EPHA7,2.22 µM
same,potency estimated from few doses,EPHB6,1.35 µM
same,potency estimated from few doses,FLT3,0.229 µM
same,potency estimated from few doses,FLT4,0.0346 µM
same,potency estimated from few doses,RET,0.0216 µM
CC(=O)c1c(C)c2cnc(Nc3ccn(C)n3)nc2n(C2CCCC2)c1=O [PFE-PKIS_44],potency estimated from few doses,CSNK2A1;CSNK2A3; CATDS: 0.47499416496698399,2.26 µM
same,potency estimated from few doses,CSNK2A2; CATDS: 0.52778498170906496,1.83 µM
O=C(Nc1cccc(-c2nn3ncccc3c2-c2ccnc(Nc3ccccc3)n2)c1)c1c(F)cccc1F [GSK198271A],potency estimated from few doses,"DDR1; compound concentrations: 100 nM and 1000 nM (sheet 'Samples'), CATDS: 0.101729312677661",0.711 µM
same,potency estimated from few doses,DJA1,0.111 µM
same,potency estimated from few doses,EGFR,1.6 µM
same,potency estimated from few doses,HCK,0.537 µM
same,potency estimated from few doses,LYN,0.933 µM
same,potency estimated from few doses,MAPK11,1.56 µM
same,potency estimated from few doses,RIPK3; CATDS: 9.4746109979172405E-2,0.836 µM
same,potency estimated from few doses,TAOK3,1.54 µM
same,potency estimated from few doses,TNK1,0.635 µM
same,potency estimated from few doses,YES1,0.431 µM
NC(=O)c1cc(-c2ccc(F)cc2)cc(-c2ccncc2)c1N [GSK620503A],potency estimated from few doses,DCTPP1; CATDS: 0.31656078381531599,1.52 µM
same,potency estimated from few doses,EPHB4,1.07 µM
same,potency estimated from few doses,RIPK3; CATDS: 0.31274412248273797,1.56 µM
Cc1cn(-c2cc(NC(=O)c3ccc4c(c3)CN(c3cncnc3)C[C@@H]4C)cc(C(F)(F)F)c2)cn1 [D2202-1],potency estimated from few doses,DDR1; [1],0.494 µM
same,potency estimated from few doses,DDR2; [1],0.915 µM
Cn1cc(C2=C(c3cn(C)c4ccc(Cl)cc34)C(=O)NC2=O)c2ccccc21 [RO0317621-000],potency estimated from few doses,DCTPP1; CATDS: 8.8642199403974303E-2,2.01 µM
same,potency estimated from few doses,GSK3A,0.423 µM
same,potency estimated from few doses,GSK3B,0.544 µM
same,potency estimated from few doses,HSP90AA1,0.137 µM
same,potency estimated from few doses,HSPE1,0.0528 µM
same,potency estimated from few doses,PGK1,0.0276 µM
same,potency estimated from few doses,PKM,1.18 µM
Cc1cccc(-c2nc(Nc3ccc4[nH]nnc4c3)c3ccccc3n2)n1 [GW867587X],potency estimated from few doses,CSNK2A1;CSNK2A3; CATDS: 0.129612529480612,0.199 µM
same,potency estimated from few doses,CSNK2A2; CATDS: 0.107908062412964,0.369 µM
same,potency estimated from few doses,FYN,1.18 µM
same,potency estimated from few doses,PIK3CD,0.0132 µM
same,potency estimated from few doses,PRKD1,0.233 µM
same,potency estimated from few doses,PRKD2,0.047 µM
same,potency estimated from few doses,PRKD3,0.103 µM
O=[N+]([O-])c1ccc2c(c1)C(c1ccccc1Cl)=Nc1c[nH]nc1N2 [RO0117162-000],potency estimated from few doses,DCTPP1; CATDS: 0.34611685739606901,1.45 µM
same,potency estimated from few doses,PHKG2,2.44 µM
same,potency estimated from few doses,PIK3CG,1.09 µM
